Structures are written as SMILES. Activity calls are given as the source filed them.

Drawing on PubChem BioAssay, this text covers composite z-score and z-score for five compounds.

The nature of assay [1]: small molecules captured by biotinylated probe aFSTL3 – biochemical, small-molecule microarray, fluorescence 635/667, stem cell growth factor project, primary screen (AID 1064).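 Note: measures binding of the biotinylated anti-FSTL3 antibody to printed compounds.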 The conditions noted are these: higher = more signal.
A short description of assay [2]: binders from COS7 lysate, DM2A8 probe, primary screen, torsin A project, cell lysate, small-molecule microarray, fluorescence 635/667 (AID 1065). The conditions noted are these: higher = more signal, COS7 lysate expressing mutant human TOR1A.
The nature of assay [3]: small molecules captured by biotinylated probe aFGF2 – biochemical, small-molecule microarray, fluorescence 635/667, stem cell growth factor project, primary screen (AID 1067).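 Note: measures binding of biotinylated aFGF2 protein to printed compounds on slides; z-score merges feature fluorescence and signal-to-noise across triplicate slides.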 The conditions noted are these: higher = more signal.
Assay [4] can be described thus: small molecules captured by biotinylated probe aFGF10 – biochemical, small-molecule microarray, fluorescence 635/667, stem cell growth factor project, primary screen (AID 1071).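 Note: score merges 667 nm spot intensity and signal to noise from triplicate slides.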 Particulars: higher = more signal.
In assay [5] the target is Neurogenic locus notch homolog protein 2 (Homo sapiens) (UniProt Q04721). Briefly: small molecules binding Notch2 protein – biochemical, small-molecule microarray, 635 nm fluorescence, stem cell growth factors, primary screen (AID 1073). Particulars: higher = more signal.
Assay [6] addresses Pro-neuregulin-1, membrane-bound isoform (Homo sapiens) (UniProt Q02297). Briefly: small molecules binding neuregulin-1 protein – biochemical, small-molecule microarray, fluorescence 635/667, psychiatric disease protein project, primary screen (AID 1075).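 Note: score combines 667 nm spot fluorescence with signal to noise.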 The conditions noted are these: NRG1 binding, 635 nm fluorescence, higher = more signal.
In assay [7] the test system is Neuregulin-1 EGF-like domain. The assay is described as follows: small molecules binding NRG1 EGF domain – biochemical, small-molecule microarray, 635 nm fluorescence, primary screen (AID 1081).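 Note: binding of the protein to compounds printed on small-molecule microarray slides.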 The conditions noted are these: higher = more signal.
A short description of assay [8]: FRG1 expression reporter modulators in myotubes – cell-based, C2C12 myotubes, firefly/Renilla luciferase, luminescence, FRG1 inhibition for FSHD, primary screen (AID 1084). The conditions noted are these: FRG1 promoter luciferase, higher = more signal, called active from +8 up or from −8 down.
Assay [9] in a line: small molecules captured by biotinylated probe aFST – biochemical, small-molecule microarray, fluorescence 635/667, stem cell growth factor project, primary screen (AID 1086).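 Note: score merges 667 nm fluorescence with signal-to-noise of each printed compound spot.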 Particulars: higher = more signal.
A short description of assay [10]: binders of probe aHhip on microarray, primary screen, stem cell growth factor project, biochemical, small-molecule microarray, fluorescence 635/667 (AID 1087).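 Note: score merges spot fluorescence at 667nm with spot signal to noise ratio.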 The conditions noted are these: higher = more signal.
The subject of assay [11] is PRMT1 (protein arginine N-methyltransferase 1). Briefly: small molecules binding arginine methyltransferase PRMT1 – biochemical, small-molecule microarray, 635 nm fluorescence, primary screen (AID 1088).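 Note: binding of Prmt1 protein to compounds spotted on small-molecule microarray slides.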 Particulars: higher = more signal.
Assay [12] is described as follows: growth effects on S. cerevisiae YJM789 – YJM789 clinical isolate, OD600, 24 h, basal, primary screen (AID 1089).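 Note: growth of clinical yeast isolate S. cerevisiae YJM 789 seeded 1000 cells per well; test concentration not given here.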 Particulars: higher = more signal, called active from +8 up or from −8 down.
The nature of assay [13]: S. pombe growth modifiers, basal conditions – strain 972, OD600, 24 h, no modulator, primary screen (AID 1090).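 Note: basal condition with compound alone and no growth modifier present; test concentration not given here.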 Particulars: S. pombe 972 growth, higher = more signal, called active from +8 up or from −8 down.
A short description of assay [14]: budding yeast growth modifiers under rapamycin – strain BY4716, OD600, 96 h, primary screen (AID 1091). Note: test concentration not given here. The conditions noted are these: S. cerevisiae BY4716 + rapamycin, higher = more signal, called active from +8 up or from −8 down.
Assay [15] deals with Torsin-1A-interacting protein 2 (Homo sapiens) (UniProt Q8NFQ8). The assay is described as follows: small molecules binding lysate-expressed LULL1 – cell lysate, human LULL1 lysate, 635/667 nm fluorescence, primary screen (AID 1092).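 Note: probe is lysate of COS7 cells overexpressing human LULL1; score merges per-feature 667 nm fluorescence with signal-to-noise.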 Particulars: small-molecule microarray, hLULL1 lysate binding, 635 nm fluorescence; higher = more signal.
The nature of assay [16]: optical density change of DRC41 E. coli – strain DRC41, OD650, 24 h, E. coli filamentation project, primary screen (AID 1093).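 Note: MC1000 strain lacking acrAB efflux and sulA so SOS filamentation is blocked; test concentration not given here.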 The conditions noted are these: E. coli DRC41 growth, higher = more signal, called active from +8 up or from −8 down.
Assay [17] in a line: probe aLefty2 binding to arrayed compounds – biochemical, biotinylated probe, 635/667 nm fluorescence, primary screen (AID 1094).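 Note: score merges spot fluorescence near 667 nm with spot signal-to-noise ratio.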 Particulars: small-molecule microarray, higher = more signal.
For assay [18], the system named is Noggin (protein binding on small-molecule microarray). Briefly: small molecules binding Noggin protein – biochemical, 635/667 nm fluorescence, primary screen (AID 1095).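 Note: score merges 667 nm feature fluorescence with signal to noise over triplicate slides.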 The conditions noted are these: 635 nm fluorescence, higher = more signal.
Assay [19] addresses Neurogenic locus notch homolog protein 3 (Homo sapiens) (UniProt Q9UM47). Briefly: small molecules binding NOTCH3 protein – biochemical, 635/667 nm fluorescence, primary screen (AID 1096). The conditions noted are these: small-molecule microarray, 635 nm fluorescence, higher = more signal.
Assay [20] is described as follows: probe aEGFR binding to arrayed compounds – biochemical, biotinylated probe, 635/667 nm fluorescence, primary screen (AID 1097).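 Note: probe is a biotinylated anti-EGFR antibody binding compounds printed on slides; score combines fluorescence near 667 nm and signal to noise of each spot.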 The conditions noted are these: small-molecule microarray, higher = more signal.

Chain of Torsin-1A-interacting protein 2 (Homo sapiens) (Q8NFQ8 whole entry, looked up): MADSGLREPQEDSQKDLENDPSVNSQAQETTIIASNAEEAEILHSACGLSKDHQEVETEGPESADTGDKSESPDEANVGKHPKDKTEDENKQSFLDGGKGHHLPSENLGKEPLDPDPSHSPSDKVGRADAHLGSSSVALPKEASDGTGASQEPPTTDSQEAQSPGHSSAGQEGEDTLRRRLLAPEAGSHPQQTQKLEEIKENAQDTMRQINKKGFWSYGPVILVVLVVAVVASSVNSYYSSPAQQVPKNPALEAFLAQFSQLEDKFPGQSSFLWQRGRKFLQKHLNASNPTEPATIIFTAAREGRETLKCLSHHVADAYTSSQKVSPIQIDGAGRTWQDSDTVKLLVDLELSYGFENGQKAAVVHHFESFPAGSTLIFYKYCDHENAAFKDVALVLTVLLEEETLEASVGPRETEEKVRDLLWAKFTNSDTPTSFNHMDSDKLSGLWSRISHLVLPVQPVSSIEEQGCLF
Chain of Neurogenic locus notch homolog protein 2 (Homo sapiens) (Q04721 whole entry, looked up, canonical isoform): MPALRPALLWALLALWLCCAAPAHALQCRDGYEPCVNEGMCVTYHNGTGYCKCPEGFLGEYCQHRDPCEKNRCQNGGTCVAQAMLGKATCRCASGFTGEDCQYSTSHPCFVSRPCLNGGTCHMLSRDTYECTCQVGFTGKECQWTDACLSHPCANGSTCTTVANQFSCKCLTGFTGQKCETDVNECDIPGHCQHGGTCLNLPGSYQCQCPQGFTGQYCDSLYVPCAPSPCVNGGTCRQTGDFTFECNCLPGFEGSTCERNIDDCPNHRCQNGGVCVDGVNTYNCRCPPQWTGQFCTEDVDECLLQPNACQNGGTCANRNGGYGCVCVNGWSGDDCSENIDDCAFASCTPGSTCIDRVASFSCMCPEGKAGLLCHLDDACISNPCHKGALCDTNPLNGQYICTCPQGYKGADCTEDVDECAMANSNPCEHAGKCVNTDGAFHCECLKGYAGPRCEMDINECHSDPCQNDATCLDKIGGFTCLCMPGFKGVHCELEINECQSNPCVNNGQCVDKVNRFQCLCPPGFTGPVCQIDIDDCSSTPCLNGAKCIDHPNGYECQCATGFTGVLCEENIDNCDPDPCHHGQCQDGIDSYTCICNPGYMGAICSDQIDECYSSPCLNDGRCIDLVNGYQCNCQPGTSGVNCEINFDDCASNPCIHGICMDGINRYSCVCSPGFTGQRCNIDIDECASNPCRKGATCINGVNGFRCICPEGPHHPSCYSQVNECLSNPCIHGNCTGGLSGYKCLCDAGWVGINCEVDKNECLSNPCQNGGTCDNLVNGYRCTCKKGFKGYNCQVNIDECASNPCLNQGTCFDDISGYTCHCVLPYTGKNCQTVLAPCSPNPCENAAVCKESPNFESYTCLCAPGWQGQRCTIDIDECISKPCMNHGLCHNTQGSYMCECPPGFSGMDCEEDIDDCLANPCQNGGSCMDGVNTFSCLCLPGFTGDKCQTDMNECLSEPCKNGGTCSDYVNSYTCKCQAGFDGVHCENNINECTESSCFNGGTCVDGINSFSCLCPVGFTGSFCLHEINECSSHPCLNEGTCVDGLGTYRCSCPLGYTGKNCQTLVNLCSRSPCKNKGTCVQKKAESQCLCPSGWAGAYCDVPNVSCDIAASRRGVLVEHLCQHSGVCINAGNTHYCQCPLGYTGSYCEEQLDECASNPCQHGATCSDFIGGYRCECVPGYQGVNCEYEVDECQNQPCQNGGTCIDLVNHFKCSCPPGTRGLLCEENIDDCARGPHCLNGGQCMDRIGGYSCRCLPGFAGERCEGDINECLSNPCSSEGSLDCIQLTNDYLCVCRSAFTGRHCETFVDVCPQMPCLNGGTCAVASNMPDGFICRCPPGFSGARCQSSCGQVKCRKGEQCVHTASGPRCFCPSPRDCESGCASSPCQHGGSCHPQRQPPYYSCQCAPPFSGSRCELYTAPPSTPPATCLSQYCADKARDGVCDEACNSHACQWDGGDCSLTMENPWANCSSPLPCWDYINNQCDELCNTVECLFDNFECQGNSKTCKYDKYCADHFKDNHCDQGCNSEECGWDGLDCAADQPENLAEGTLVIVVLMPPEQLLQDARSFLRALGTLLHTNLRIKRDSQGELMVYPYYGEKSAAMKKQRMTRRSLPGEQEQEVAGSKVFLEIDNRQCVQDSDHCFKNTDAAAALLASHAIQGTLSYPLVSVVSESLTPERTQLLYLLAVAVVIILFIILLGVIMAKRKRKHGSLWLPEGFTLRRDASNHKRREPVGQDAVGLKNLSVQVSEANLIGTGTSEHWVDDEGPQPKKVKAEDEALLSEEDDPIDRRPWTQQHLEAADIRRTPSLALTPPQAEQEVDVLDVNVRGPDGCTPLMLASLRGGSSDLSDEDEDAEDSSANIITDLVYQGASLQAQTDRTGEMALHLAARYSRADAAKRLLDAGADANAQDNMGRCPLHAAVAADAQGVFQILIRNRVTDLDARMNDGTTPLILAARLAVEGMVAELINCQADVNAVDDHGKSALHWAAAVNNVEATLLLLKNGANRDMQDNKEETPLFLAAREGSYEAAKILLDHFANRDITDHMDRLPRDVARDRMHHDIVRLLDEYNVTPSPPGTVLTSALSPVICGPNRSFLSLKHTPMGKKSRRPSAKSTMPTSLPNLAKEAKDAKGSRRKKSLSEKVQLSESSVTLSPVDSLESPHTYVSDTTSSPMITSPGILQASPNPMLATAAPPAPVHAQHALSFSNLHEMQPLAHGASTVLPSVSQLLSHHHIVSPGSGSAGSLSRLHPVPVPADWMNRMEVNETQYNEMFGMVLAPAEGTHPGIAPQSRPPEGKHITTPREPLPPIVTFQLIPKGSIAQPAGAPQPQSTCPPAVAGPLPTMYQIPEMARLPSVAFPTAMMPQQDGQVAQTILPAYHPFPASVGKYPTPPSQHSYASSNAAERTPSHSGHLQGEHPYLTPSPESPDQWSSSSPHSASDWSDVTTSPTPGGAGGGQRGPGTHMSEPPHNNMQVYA
Chain of Pro-neuregulin-1, membrane-bound isoform (Homo sapiens) (Q02297 whole entry, looked up, the tested form may be a part, canonical isoform): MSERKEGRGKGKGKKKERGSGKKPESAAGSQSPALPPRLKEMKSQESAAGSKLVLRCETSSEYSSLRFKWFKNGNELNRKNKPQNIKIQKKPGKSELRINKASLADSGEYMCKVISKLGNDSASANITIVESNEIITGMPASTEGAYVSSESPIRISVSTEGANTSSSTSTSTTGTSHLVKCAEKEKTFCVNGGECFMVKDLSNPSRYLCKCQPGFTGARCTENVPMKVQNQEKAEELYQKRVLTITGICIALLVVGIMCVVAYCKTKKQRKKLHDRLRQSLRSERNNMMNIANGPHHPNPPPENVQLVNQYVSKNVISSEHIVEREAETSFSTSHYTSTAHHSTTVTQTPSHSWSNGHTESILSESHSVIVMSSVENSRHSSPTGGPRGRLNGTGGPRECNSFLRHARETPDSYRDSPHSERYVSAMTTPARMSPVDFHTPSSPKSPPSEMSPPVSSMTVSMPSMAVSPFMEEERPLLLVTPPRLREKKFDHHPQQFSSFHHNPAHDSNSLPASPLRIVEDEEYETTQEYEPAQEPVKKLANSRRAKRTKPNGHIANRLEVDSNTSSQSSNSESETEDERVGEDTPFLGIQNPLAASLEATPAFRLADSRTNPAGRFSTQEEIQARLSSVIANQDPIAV

With `CCN(CC)c1ccc(N2CC=CC34O[C@@H]5C=CCCOC(=O)C5[C@H]3C(=O)N(CCCCCCO)[C@@H]4C2=O)cc1` (stereo not given in full), the composite z-score in [1] was -0.16; in assay [2] it was 0.345; in [3], -0.16; in assay [4], -0.286; in assay [5], -0.439; in [6], -0.173. The composite z-score in assay [7] was 1.6; in assay [9], -0.581; in assay [10], -0.249; in assay [11] it was -0.171; in [15], 2.94; in assay [17] it was -0.192. Besides, the composite z-score in [18] was -0.612; in [19] it was -0.619; in assay [20], -0.0493. Besides, the z-score is -0.959 (inactive) in [8]; -2.16 (inactive) in assay [12]; -0.431 (inactive) in assay [13]; -1.74 (inactive) in [14]; 2.49 (inactive) in assay [16].

For the compound `C=CCNC(=O)[C@@H]1[C@H]2C(=O)O[C@H](c3ccccc3)[C@H](c3ccccc3)N2[C@H](c2ccc(OCCO)cc2)[C@@]12C(=O)Nc1ccc(C#CCC(C(=O)OC)C(=O)OC)cc12`, the composite z-score was 0.148 in assay [1]; 0.694 in assay [2]; 0.0185 in assay [3]; 0.721 in [4]; 0.89 in assay [5]; 1.81 in assay [6]. Besides, the composite z-score in [7] amounted to 1.3; in [9], 0.452; in assay [10] it was 0.0505; in assay [11], 1.53; in [15], 3.04; in [17] it was 0.0869. Moreover, the composite z-score in assay [18] is 1.31; in [19], 0.981; in assay [20], -0.0466. Besides, the z-score in assay [8] was 0.141 (inactive); in assay [12] it was 1.87 (inactive); in [13] it was 2.03 (inactive); in [14], 3.83 (inactive); in [16], 1.92 (inactive).

Regarding `CCc1cccc(NC(=O)O[C@H]2[C@H](OC(=O)Nc3ccccc3-c3ccccc3)[C@@H](OC(=O)Nc3ccccc3-c3ccccc3)[C@@H](OC)O[C@@H]2CO)c1`, the composite z-score in [1] was -0.283; in [2], 0.79; in assay [3], 0.14; in [4], 0.806; in assay [5] it was 1.6; in assay [6] it was 1.88. Further, the composite z-score in assay [7] was 1.27; in assay [9], 1.32; in [10], -0.104; in assay [11], 1.53; in assay [15], 3.43; in assay [17], 0.126. The composite z-score is 0.666 in [18], 1.07 in assay [19] and 0.0506 in [20]. In addition, the z-score in assay [8] is 1.38 (inactive); in assay [12] it was 0.182 (inactive); in [13], 1.42 (inactive); in [14], -2.51 (inactive); in assay [16] it was -1.31 (inactive).

For `O=C1c2ccccc2[C@](Cc2ccccc2I)(C(=O)NCC(F)(F)F)[C@H](c2ccc(CO)cc2)N1Cc1ccccc1Cl`, the composite z-score is -0.266 in assay [1]; 0.0347 in assay [2]; 0.0069 in assay [3]; 0.106 in [4]; 0.95 in assay [5]; 1.74 in [6]. Besides, the composite z-score in [7] is 1.28; in assay [9], 0.748; in assay [10], 0.0373; in [11] it was 1.53; in [15], 3; in assay [17] it was -0.0283. Besides, the composite z-score was 0.496 in [18], 0.958 in assay [19] and -0.0409 in assay [20]. The z-score in [8] was -1.05 (inactive); in assay [12], -0.893 (inactive); in assay [13], -1.09 (inactive); in [14], -1.29 (inactive); in assay [16], -0.267 (inactive).

For the compound `COC(=O)c1c(CC[C@@H](CO)NC(=O)NCCn2cc(C3(O)CCCC3)nn2)oc(C(C)=O)c1C(=O)OC`, the composite z-score in assay [1] is -0.465; in [2], 0.24; in [3], 0.127; in [4] it was 0.173; in assay [5], -0.119; in assay [6], 0.718. Also, the composite z-score was 0.685 in [7]; -0.204 in [9]; -0.184 in [10]; 0.463 in assay [11]; 3.24 in assay [15]; -0.23 in assay [17]. For the same compound, the composite z-score is 0.0587 in assay [18], -0.33 in assay [19] and -0.0778 in assay [20]. Moreover, the z-score in assay [8] was -0.598 (inactive); in assay [12], -0.539 (inactive); in assay [13], -0.263 (inactive); in [14], -0.0147 (inactive); in [16] it was -0.918 (inactive).
